Shown are actives, neighbours in structure and some others; about 6% of the full set was active somewhere.
DRD3 antagonist: qHTS of D3 Dopamine Receptor Antagonist: qHTS; D(3) dopamine receptor (Homo sapiens), P35462; D3R cells, DiscoveRx beta-arrestin luminescence, antagonist mode; hits give low values; max response, negative = inhibition, %; 2.5% of 360,000 active; AID 652054, 2013; in the data active = max response below about -50%; inconclusive = no clear call, values can overlap the other calls; also: % is scaled to controls: 0 for no effect and ±100 for the full control effect
Target sequence (P35462 whole entry, looked up): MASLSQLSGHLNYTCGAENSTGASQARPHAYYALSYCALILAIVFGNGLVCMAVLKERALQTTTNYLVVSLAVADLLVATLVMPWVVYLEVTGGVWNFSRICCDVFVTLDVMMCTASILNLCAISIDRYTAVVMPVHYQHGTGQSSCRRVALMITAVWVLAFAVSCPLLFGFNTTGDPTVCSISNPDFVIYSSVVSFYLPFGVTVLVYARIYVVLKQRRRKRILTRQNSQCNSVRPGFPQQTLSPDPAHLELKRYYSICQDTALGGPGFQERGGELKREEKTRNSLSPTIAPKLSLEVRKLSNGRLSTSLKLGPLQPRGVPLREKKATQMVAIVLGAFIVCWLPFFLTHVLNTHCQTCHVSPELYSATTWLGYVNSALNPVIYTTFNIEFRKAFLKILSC
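Cells plated overnight at 1500 cells/well, then exposed to library compounds with dopamine controls for 90 minutes at 37 degrees C. DiscoveRx reagent added for 30–60 minutes at room temperature; luminescence read, quantitative HTS format.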
D1 PAM: Potentiators of Human D1 Dopamine Receptor: qHTS | D(1A) dopamine receptor (Homo sapiens), P21728 | HEK293 TREx D1 cells, calcium flux, dopamine EC20 potentiation | potentiation, % at 10 µM | 0.036% of 360,000 active | AID 504651, 2011; in the data active = potentiation above about 30%; also: 0% is about no effect
D1 antag: Antagonist of Human D 1 Dopamine Receptor: qHTS; D(1A) dopamine receptor (Homo sapiens), P21728; HEK293 TREx D1 cells, calcium flux, dopamine EC80; hits give low values; activity change, negative = inhibition, % at 10 µM; 3.2% of 360,000 active; AID 504652, 2011; in the data active = activity change below about -30%; also: % is scaled to controls: 0 for no effect and ±100 for the full control effect
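Calcium flux readout: force-coupled, inducible Hek293 Trex D1 line, cells induced overnight at 30 C with tetracycline, dye-loaded 30–90 min at RT. Antagonism scored against EC80 dopamine challenge given 180 s after compound.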
DRD3 agonist: qHTS of D3 Dopamine Receptor Agonist: qHTS; max activation, %; D3R DiscoveRx beta-arrestin cells, luminescence, 90 min; 0.58% of 410,000 active; in the data active = max activation above about 30%; also: 0% is about no effect
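Cells at 1500/well, incubated overnight, then treated with pinned compounds (dopamine as control) for 90 min at 37 degrees C. DiscoveRx reagent added for 30 - 60 minutes at room temperature; luminescence read.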
D1 ag: Allosteric Agonists of the Human D1 Dopamine Receptor: qHTS. HEK293 T-REx D1 cells, calcium flux, agonist mode. activation, % at 2 µM. 1% of 360,000 active. D(1A) dopamine receptor (Homo sapiens), P21728; in the data active = activation above about 30%; also: 0% is about no effect
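Agonism was scored from calcium flux recorded over 180 s (1 read/s) after pintool compound addition, following a 10-cycle baseline. Cells were inducible force-coupled HEK293 TREx D1, plated overnight at 30 C and loaded with no-wash calcium dye.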
BCR signal inh: qHTS Assay to Find Inhibitors of Chronic Active B-Cell Receptor Signaling; Potency, µM (top dose mostly 46.1 µM), without a hit: at the top dose activity change, negative = inhibition, usual class: inhibitors; 0.05% of 340,000 active; AID 493014, 2011; ABC-DLBCL IkBa-CBG/CBR reporter, luminescence ratio, 4 h; active = well fitted inhibition curve with a large enough effect in the signal ratio, with a control signal flat, not every such curve was filed as active; inconclusive = small, poorly fitted or top-dose-only effect, or effect the other way, or a change in a side signal; the % refers to the signal ratio;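 also: potency is read from the fitted curve at half-maximal effect; plate controls were basal doxycycline-induced cells for no effect and cells given 10 µM MG132 for full effect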
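Concentration-response series (up to 46 uM) were applied to TMD8 dual-reporter cells for 4 h at 37C with doxycycline. Green/red ratio, after filter-overlap correction, defined %Activity; red signal alone was normalised to basal cells and zero luminescence.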
The depositor's hits bear a star; ? = inconclusive; / = no result shown.

SMILES	DRD3 antagonist	D1 PAM	D1 antag	DRD3 agonist	D1 ag	BCR signal inh
Cc1ccc(N2C(=O)CC(c3ccccc3F)C3=C2COC3=O)cc1Cl (stereo unspecified)	/	-3	-2	-2	0	/
C=C1c2c(Cl)ccc(O)c2C(O)=C2C(=O)[C@]3(O)C(O)=C(C(N)=O)C(=O)[C@@H](N(C)C)[C@@H]3[C@@H](O)[C@H]12	/	/	/	4	/	/
COc1ccccc1C(C)NCC(=O)Nc1ccccc1C(F)(F)F (stereo unspecified)	-57*	1	-5	-8	13	-1%
Cc1cc(C(=O)CN2C(=O)NC(C)(c3cccc(Br)c3)C2=O)c(C)n1Cc1ccco1 (stereo unspecified)	8	4	-37*	3	2	-5%
COc1ccc(-c2nc(CCl)cs2)cc1OC	0	-5	42	-2	5	-27%
CC(C(=O)NC1CCCC1)N(C(=O)CS(=O)CC(=O)Nc1ccc(F)cc1)c1ccc2c(c1)OCCO2 (stereo unspecified)	1	0	-52*	12	-1	7%
O=C(Cc1ccccc1)Nc1nc(-c2cccs2)cs1	15	-8	-31*	0	4	?
Cc1cccc(C)c1-n1nnnc1C1(C)CCC(=O)N1CCCN1CCOCC1 (stereo unspecified)	1	/	/	5	/	/
Cc1ccc([N+](=O)[O-])cc1NC(=O)CCSc1ccc(Cl)cc1	-23	-9	-42*	-21	34*	?
O=C(Cc1ccccc1)NNC(=O)c1ccc(NC(=O)c2ccccc2)cc1	13	4	-11	-2	4	3%
CCOc1ccc(-c2csc(NC(=O)CSCC(=O)O)n2)c2ccccc12	85	5	12	45*	-2	?
CN(C)c1cccc(C(=O)OCC(=O)N(C)c2ccccc2)c1	-4	1	1	2	4	4%
COc1ccc(S(=O)(=O)N2CCOCC2)cc1NC(=O)c1ccc(SC)cc1OC	1	/	/	4	/	/
CSCCC(NC=O)C(=O)NC(C)C(=O)O (stereo unspecified)	19	/	/	15	/	/
S=C(Nc1ccccc1)N1N=CCC1c1ccccc1 (stereo unspecified)	-17	-4	/	3	2	-2%
CCOC(=O)c1cc2c(=O)n3ccccc3nc2n(CC2CCCO2)c1=NC(=O)c1ccccc1C (stereo unspecified)	/	0	-2	4	1	/
COc1ccc(-c2cc(C(=O)NC(Cc3cc4ccccc4[nH]3)C(=O)O)c(C)o2)cc1OC (stereo unspecified)	4	6	9	36*	4	?
OC(COCc1cccs1)CN1CCN(c2cccc(Cl)c2)CC1 (stereo unspecified)	-56*	-5	-6	-6	5	-10%
CC(C)NC(=O)Nc1cccc(Cl)c1	-2	3	-40*	6	2	0%
CC(C)N(C(=O)CSc1ccc(S(=O)(=O)N2CCCCC2)cn1)C(C)C	8	-4	-5	10	0	-1%
CC(C#Cc1ccc2c(c1)COc1c3ccccc3nn1-2)OC(C)(C)C (stereo unspecified)	82	-2	1	52*	2	6%
COc1ccc(OC)c(C(O)c2ncc(-c3ccc(C(F)(F)F)cc3)[nH]2)c1 (stereo unspecified)	?	/	/	-25	/	/
COc1ccccc1CNC(=O)[C@H](C)NC(=O)C1CCN(C(=O)[C@@H](N)C(C)C)CC1	-5	-3	-11	38*	0	0%
O=C(Nc1nnc(SCc2ccc(F)cc2)s1)c1ccccn1	-66*	-4	-2	-26	2	?
CSCCC(NC(=O)c1ccco1)C(=O)Nc1ccc(C)cn1 (stereo unspecified)	5	-19	-35*	3	0	?
SMILES	DRD3 antagonist	D1 PAM	D1 antag	DRD3 agonist	D1 ag	BCR signal inh
Cc1ccc(C(=O)NC(=S)N2CCN(c3ccccc3F)CC2)cc1	7	-4	-42*	-5	1	?
COc1ccc(-c2oc3c(c2C#CC(C)(C)O)C(OCCO)CC3)cc1 (stereo unspecified)	32	/	/	4	/	/
COc1ccc(-c2nc3scc(CCNC(=O)c4cc(OC)cc(OC)c4)n3n2)cc1	/	2	0	-10	0	/
CCOc1ccc(-n2nc3c(=O)[nH]nc(C)c3c2C)cc1	-5	0	-60*	1	0	-1%
Cc1nn(-c2ccccc2)c2[nH]c(=O)c(CNCc3ccc4c(c3)OCO4)cc12	-65*	-1	8	3	1	?
O=C(Cc1c(Sc2ccccc2)c2ccccc2n1Cc1ccccc1)NCCO	-73*	-2	2	-24	5	?
COc1cccc(=O)c2c(C)n(CC(=O)c3ccccc3)c(C)c12	-16	-4	-33*	-6	6	11%
COc1ccc(-c2ccc(NS(=O)(=O)c3ccccc3Cl)cc2)nn1	/	-2	15	0	-1	/
CCC(C)Nc1nc2c(c(=O)n(C)c(=O)n2C)n1Cc1ccc(F)cc1 (stereo unspecified)	21	-21	-85*	-9	-1	?
CCOC(=O)Nc1ccc(S(=O)(=O)N2CCC(c3nc4ccccc4[nH]3)CC2)cc1	-12	/	/	2	/	/
CCN(CC)S(=O)(=O)c1ccc(S(=O)(=O)N2CCN(CCC#N)CC2)cc1	0	13	0	-7	2	0%
Cc1oc2c(c1C(=O)NCc1cccnc1)C(=O)c1ccccc1C2=O	-72*	-8	-3	-7	0	?
COc1ccc(C(=O)N2CCC(N3CCN(c4ccccc4)CC3)CC2)cc1OC	?	-3	-27	3	0	6%
Cc1ccccc1OCCNC(=S)Nc1ccccc1	0	-7	-17	-8	13	13%
CCN1CCCC1CNC(=O)c1cc([N+](=O)[O-])c(N(C)C)cc1OC (stereo unspecified)	-103*	-11	-15	-28	-3	-1%
O=[N+]([O-])c1ccc(N2CCN(CC3CCCCC3)CC2)cc1	-58*	-5	-25	-5	2	-2%
CCCCC[C@@H](C)N1C[C@H](COCc2ccccc2)Oc2cc(N3CC[C@H](N(C)C)C3)ccc2S1(=O)=O	23	/	/	3	/	/
CCc1ccc(C(=O)c2cn(CC(=O)NCCc3ccccc3)c3nc(C)ccc3c2=O)cc1	/	-5	-2	1	4	/
CC(C)C1Cc2c(sc3c2c(=O)n(Cc2ccccc2)c2nncn32)CO1 (stereo unspecified)	-53*	0	4	-12	2	-1%
